Consider seven compounds from PubChem BioAssay (NCATS).

Experiment [1] deals with Phospholipid hydroperoxide glutathione peroxidase GPX4 (Homo sapiens) (UniProt P36969). The experiment in a line: Primary qHTS Assay for Inhibitors of Recombinant Selenoprotein Glutathione Peroxidase 4 (GPX4) (AID 1845192). For activity change, negative = inhibition: % is set by controls: 0 for no effect and ±100 for the full control effect. Note: nearly all actives have a fitted effect of over 65% in size. The procedure, abridged:
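GR-coupled readout: 100 nM GR, 1 mM GSH, 0.5 mM NADPH; NADPH fluorescence (ex 340/em 450 nm) read at t=0 and after 15 min RT. GPX4 200 nM, preincubated 30 min with compound; substrate 0.5 mM CHP.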

In experiment [2] the target is Luciferin 4-monooxygenase (Photinus pyralis) (UniProt P08659). The experiment in a line: Primary firefly luciferase (FLuc) qHTS assay for identification of artifact compounds. (AID 1845220).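 For activity change, negative = inhibition: plate controls were DMSO vehicle for no effect and no enzyme for full effect.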 Note: nearly all actives have a fitted effect of over 60% in size. The procedure, abridged:
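Reaction readout was CCD-imaged luminescence, taken 5 min after adding 10 nM purified firefly enzyme to compound-treated wells holding 10 uM luciferin and ATP in pH 7.6 buffer.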
(In qHTS, concentration-response curves come from the screen itself.)

Experiment [3] in a line: Primary fluorescence-based thiol-reactive (MSTI) qHTS assay for identification of artifact compounds. (AID 1845221).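 Note: thiol-reactive compounds lower the probe fluorescence signal; nearly all actives have a fitted effect of over 65% in size.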 The procedure, abridged: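 MSTI probe at 4 uM final in 2% DMSO/PBS pH 7.4; compounds, 1 h at room temperature in dark. Fluorescence Ex/Em 525/598 nm, normalised to Acetyl-MSTI and MSTI, fitted to 4-parameter Hill.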
The test system of experiment [4] is Nanoluciferase (engineered Oplophorus gracilirostris luciferase). Put plainly: Primary Nanoluciferase (NLuc) qHTS assay for identification of artifact compounds. (AID 1845222).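 Note: NLuc secreted into diluted conditioned medium of S16 cells; 0% = DMSO and -100% = no enzyme.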 The procedure, abridged: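 Concentration-response data were obtained by luminescence after 5 min with Nano-Glo substrate at 1:100. The enzyme was diluted S16 NLuc-expressing cell medium, preincubated with compound for 15 min at RT. Curves were fitted with a 4-parameter Hill model.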

Experiment [5] can be described thus: Primary redox qHTS assay for identification of artifact compounds. (AID 1845223).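 Note: 0% = DMSO and 100% = reference compound.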 The procedure, abridged: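 Amplex Red (25 uM) and HRP (250 mU/mL) in HBSS, with compounds for 15 min, then 250 uM DTT for 30 min, room temperature, dark. Fluorescence 525/598 nm read; normalized to DMSO and 10 uM DA3003; Hill fit.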
Experiment [6] is described as follows: Quantitative High-Throughput drug screen in 47 multiple myeloma cell lines against the NCATS MIPE library collection: FR4_PLB cell viability assay (AID 1918924; note: nearly all actives have a fitted effect of over 35% in size; note: potency is the fitted concentration of half-maximal effect). The procedure, abridged:
(§1)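 Viability readout: CellTiter-Glo luminescence following 5 min room-temperature incubation with reagent. Prior exposure: 48 h, 37C, humidified 5% CO2, 500 cells per well.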

Experiment [7] in a line: Quantitative High-Throughput drug screen in 47 multiple myeloma cell lines against the NCATS MIPE library collection: Delta47_JCRB cell viability assay (AID 1918925; note: nearly all actives have a fitted effect of over 45% in size; note: potency is the fitted concentration of half-maximal effect). The procedure, abridged:
(§2)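 Inhibition of cell viability is measured here. Each line was plated at 500 cells per well, treated with MIPE 4.0 drugs, kept 48 hours at 37C, then assayed for ATP content by CellTiter-Glo luminescence.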

Experiment [8] can be described thus: Quantitative High-Throughput drug screen in 47 multiple myeloma cell lines against the NCATS MIPE library collection: EJM_DSMZ cell viability assay (AID 1918926; note: nearly all actives have a fitted effect of over 30% in size; note: potency is the fitted concentration of half-maximal effect). The procedure, abridged: as §2
The nature of experiment [9]: Quantitative High-Throughput drug screen in 47 multiple myeloma cell lines against the NCATS MIPE library collection: AMO1_DSMZ cell viability assay (AID 1918927; note: potency is the fitted concentration of half-maximal effect; nearly all actives have a fitted effect of over 30% in size). The procedure, abridged:
as §2

A short description of experiment [10]: Quantitative High-Throughput drug screen in 47 multiple myeloma cell lines against the NCATS MIPE library collection: KMM1_JCRB cell viability assay (AID 1918960). Note: nearly all actives have a fitted effect of over 30% in size. Note: potency is the fitted concentration of half-maximal effect. The procedure, abridged: (§3)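 Myeloma cells at 500 per well in 1536-well format treated with MIPE 4.0 library by pin transfer for 48 h at 37C, 5% CO2. Viability from ATP luminescence (CellTiter-Glo), normalized to DMSO (100%) and media-only (0%) wells.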

Experiment [11] can be described thus: Quantitative High-Throughput drug screen in 47 multiple myeloma cell lines against the NCATS MIPE library collection: Karpas417_ECACC cell viability assay (AID 1918961). Note: potency is the fitted concentration of half-maximal effect. The note with it: Karpas417 myeloma viability, CellTiter-Glo ATP luminescence, 48 h; viability (% of DMSO): at 45.8 µM (top of the series). The procedure, abridged:
(§4)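 Approved and investigational drugs from MIPE 4.0 were added by pin tool to 500 cells per well. After 48 hours at 37C, ATP-based CellTiter-Glo luminescence indicated remaining viability.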
(In general: In ATP-based viability assays light output follows the ATP content of the culture.)

The nature of experiment [12]: Quantitative High-Throughput drug screen in 47 multiple myeloma cell lines against the NCATS MIPE library collection: KHM11_PLB cell viability assay (AID 1918962). Note: nearly all actives have a fitted effect of over 35% in size. Note: potency is the fitted concentration of half-maximal effect. The procedure, abridged:
as §1

The nature of experiment [13]: Quantitative High-Throughput drug screen in 47 multiple myeloma cell lines against the NCATS MIPE library collection: JIM3_ECACC cell viability assay (AID 1918963; note: nearly all actives have a fitted effect of over 35% in size; note: potency is the fitted concentration of half-maximal effect). The procedure, abridged: as §1
Experiment [14] is described as follows: Quantitative High-Throughput drug screen in 47 multiple myeloma cell lines against the NCATS MIPE library collection: JIM1_ECACC cell viability assay (AID 1918964; note: potency is the fitted concentration of half-maximal effect). The procedure, abridged: as §2
Experiment [15] in a line: Quantitative High-Throughput drug screen in 47 multiple myeloma cell lines against the NCATS MIPE library collection: INA6_PLB cell viability assay (AID 1918965; note: nearly all actives have a fitted effect of over 55% in size; note: potency is the fitted concentration of half-maximal effect). The procedure, abridged:
as §4

Experiment [16] can be described thus: Quantitative High-Throughput drug screen in 47 multiple myeloma cell lines against the NCATS MIPE library collection: JJN3_DSMZ cell viability assay (AID 1918966; note: nearly all actives have a fitted effect of over 50% in size; note: potency is the fitted concentration of half-maximal effect). The procedure, abridged: as §2
Experiment [17] can be described thus: Quantitative High-Throughput drug screen in 47 multiple myeloma cell lines against the NCATS MIPE library collection: H1112_PLB cell viability assay (AID 1918967; note: nearly all actives have a fitted effect of over 30% in size; note: potency is the fitted concentration of half-maximal effect). The procedure, abridged: as §2
Experiment [18] in a line: Quantitative High-Throughput drug screen in 47 multiple myeloma cell lines against the NCATS MIPE library collection: ARD_JJKsccE7 cell viability assay (AID 1918929; note: potency is the fitted concentration of half-maximal effect). The procedure, abridged:
as §2

A short description of experiment [19]: Quantitative High-Throughput drug screen in 47 multiple myeloma cell lines against the NCATS MIPE library collection: Karpas620_DSMZ cell viability assay (AID 1918959). Note: nearly all actives have a fitted effect of over 30% in size. Note: potency is the fitted concentration of half-maximal effect. The procedure, abridged: as §1
Experiment [20] can be described thus: Quantitative High-Throughput drug screen in 47 multiple myeloma cell lines against the NCATS MIPE library collection: ARP1_JJKsccF8 cell viability assay (AID 1918928; note: potency is the fitted concentration of half-maximal effect; nearly all actives have a fitted effect of over 40% in size). The procedure, abridged: as §3

SMILES strings stand for the structures. Values without a mark were called inactive. Results filed as inconclusive are left out. Active and inactive are the calls of the source. Calls come from the whole dose curve; as a rule, active = well fitted curve in the direction sought with a large enough effect; inconclusive = small, poorly fitted or top-dose-only effect, or another doubt; inactive = no such curve, though single readings can be large; an effect the other way counts as inactive or inconclusive.

Phospholipid hydroperoxide glutathione peroxidase GPX4 (Homo sapiens), sequence (P36969 whole entry, looked up): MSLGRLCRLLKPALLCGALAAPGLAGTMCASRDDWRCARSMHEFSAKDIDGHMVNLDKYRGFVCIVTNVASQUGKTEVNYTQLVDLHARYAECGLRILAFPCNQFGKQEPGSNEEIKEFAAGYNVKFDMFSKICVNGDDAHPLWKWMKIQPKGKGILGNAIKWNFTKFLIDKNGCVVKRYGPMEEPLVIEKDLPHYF

For `O=c1[nH]nc(OCCCc2ccc(Cl)cc2)c(NCc2cccnc2)c1Br`, the Potency entry in experiment [1], in experiment [2], in experiment [3] and in [4] was “inactive” throughout. For the same compound, the outcome in [5] was inactive. In addition, the Potency was 16.6 µM (active) in experiment [6]; 4.18 µM (active) in experiment [7]; 18.7 µM (active) in experiment [8]; 7.43 µM (active) in [9]; 18.7 µM (active) in [10]; 4.69 µM (active) in [11]. The Potency in experiment [12] was 2.96 µM (active); in experiment [13] it was 8.33 µM (active); in [14] it was 8.33 µM (active); in [15], 4.69 µM (active); in experiment [16], 20.9 µM (active); in [17], 10.5 µM (active).

As to `Cc1ccc2c(c1)C(=O)[C@]1(O)CCN(c3ccccc3)C1=N2`, the Potency result in experiment [1], in experiment [2], in experiment [3], in experiment [4], in [6] and in experiment [7] was “inactive” throughout. The Potency result in experiment [18], in [19], in experiment [10], in experiment [12] and in [14] was “inactive” each time. In addition, in experiment [5], the compound was called inactive. Moreover, the Potency in experiment [16] was 11.8 µM (active).

`Cc1csc(-c2nnc(Nc3ccc(Oc4ncccc4-c4ccnc(N)n4)cc3)c3ccccc23)c1`: the Potency entry in experiment [1], in experiment [2], in experiment [3] and in experiment [4] was “inactive” throughout. For the same compound, in experiment [5], the outcome was inactive. Moreover, the Potency in experiment [6] was 16.6 µM (active); in experiment [7], 23.5 µM (active); in [9], 2.96 µM (active); in [18], 23.5 µM (active); in experiment [10], 14.8 µM (active); in experiment [12], 23.5 µM (active). The Potency in experiment [16] is 18.7 µM (active).

For the compound `Fc1ccc(CNc2ncnc3ccc(F)cc23)cc1`, the Potency result in experiment [1], in experiment [2], in [3] and in experiment [4] was “inactive” throughout. For the same compound, the outcome in [5] was inactive. The Potency was 7.43 µM (active) in [7]; 6.62 µM (active) in [8]; 7.43 µM (active) in experiment [9]; 6.62 µM (active) in experiment [20]; 4.69 µM (active) in experiment [18]; 5.9 µM (active) in [19]. The Potency in experiment [10] is 4.18 µM (active); in experiment [12] it was 8.33 µM (active); in experiment [15], 8.33 µM (active); in experiment [17], 13.2 µM (active).

Turning to `CNC(=O)c1ccc2c(C(=Nc3cccc(CN(C)C)c3)c3ccccc3)c(O)[nH]c2c1`, the Potency result in [1], in experiment [2], in experiment [3], in experiment [4] and in experiment [6] was “inactive” each time. For the same compound, in experiment [5], the call was inactive. Moreover, the Potency in experiment [7] is 23.5 µM (active); in experiment [12], 1.32 µM (active); in experiment [15], 20.9 µM (active); in [16] it was 2.64 µM (active); in experiment [17], 14.8 µM (active).

In the case of `CN[C@@H](C)[C@H]1[C@H](O)C[C@@]2(C)[C@@H]3CC[C@H]4C(C)(C)[C@@H](NC)CC[C@@]45C[C@@]35CC[C@]12C`, the activity change, negative = inhibition in [1] is -4.33% [at 9.73 µM]; in [2], 1.81% [at 11.6 µM]. For the same compound, the activity change, negative = thiol reactive in experiment [3] is 7.61% [at 11.5 µM]. Moreover, the activity, negative = inhibition in experiment [4] was 3.6% [at 11.6 µM]. The redox activity (% of DA3003) in experiment [5] was -0.744% [at 11.5 µM]. In addition, the Potency result in [7], in experiment [8], in experiment [18], in experiment [10], in [13] and in experiment [14] was “inactive” each time. The Potency entry in experiment [15], in [16] and in [17] was “inactive” each time. Also, in experiment [20], the Potency is 23.5 µM (active).

On to `C[C@@H](N)c1ccc(C(=O)Nc2ccnc3[nH]ccc23)cc1`, for which the Potency result in experiment [1], in experiment [2], in experiment [3] and in experiment [4] was “inactive” in each case. Besides, the call in experiment [5] was inactive. For the same compound, the Potency in experiment [6] is 26.4 µM (active); in experiment [7], 26.4 µM (active); in experiment [8] it was 23.5 µM (active); in [9] it was 23.5 µM (active); in experiment [18] it was 26.4 µM (active); in [12] it was 20.9 µM (active). Also, the Potency in [13] is 20.9 µM (active); in experiment [14], 13.2 µM (active); in [15], 20.9 µM (active); in experiment [16], 20.9 µM (active); in experiment [17], 23.5 µM (active).
